The results in this text go back to PubChem BioAssay AID912 (National Center for Advancing Translational Sciences (NCATS), 2007).

Each structure is given as a SMILES string. Where “and” joins values, the source holds several entries; their conditions need not be identical. Equal entries are not always repeated. About 470 (0.67%) of roughly 70,000 compounds were called active. Another 18% or so got no clear call; they are omitted. The call rests on the fitted dose curve. The sample as a whole holds a higher share of actives than the screen did. The source holds several records for some structures; these can differ, active in one and inactive in another.
On the % scale 0 is the no-effect control and ±100 the full control effect; potency means the concentration at half of the fitted maximal effect.

The assay can be described thus: qHTS Assay for Anthrax Lethal Toxin Internalization. Further: nearly all actives have a fitted effect of over 50% in size. The conditions noted are these: Cells, FRET ratio (460/530); series mostly up to 40 µM; activity change, negative = inhibition: at the top concentration. In general terms: In qHTS, concentration-response curves come from the screen itself.
As for `CN1CCc2nc(-c3ccccc3)c(-c3ccccc3)cc2C1`, the activity change, negative = inhibition is -6.08% [at 8 µM] (inactive).
The same measure, in the same setting: as for `Cc1c(C)c2c(c(C)c1O)CC[C@@](C)(CN1CCN(c3cc(N4CCCC4)nc(N4CCCC4)n3)CC1)O2`, the figure is -10.2% (inactive).
Consider `O=C1C[C@@H](O)[C@@H](O)[C@H]2[C@@H]3C(=O)N(Cc4ccc5c(c4)OCO5)C(=O)[C@@H]3CC[C@H]12`, for which the activity change, negative = inhibition was 3.37% [at 8 µM] (inactive) and -9.87% [at 8 µM] (inactive).
On to `N#Cc1nc(COc2ccc(-c3ccccc3)cc2)oc1NCc1cccnc1`, for which the activity change, negative = inhibition entry is “inactive”.
As for `CCCCCCN(C(=O)CCCCCN1C(=O)NC(c2ccc(C(F)(F)F)cc2)C(C(=O)OCc2ccccc2)=C1C)C(C(=O)NCCCC)c1ccc(OCC(=O)OC)c(C(=O)OC)c1` (stereo not drawn), the “activity change, negative = inhibition” value is 17% (inactive).
Same read-out and setting: the figure for `COC(=O)C1(C)C=CCN1C(=O)c1ccccc1` (stereo not drawn) is 1.85% (inactive); for `O=C(CC(Cc1ccccc1)C(=O)O)NCCc1ccc2c(c1)OCO2` (stereo not drawn) it is -0.491% (inactive); for `COCCn1c(=O)c(C)nc2cnc(N(C)C)nc21` it is -9.51% (inactive).
Same read-out and setting: as for `Cc1cccc(C(=O)O)c1[N+](=O)[O-]`, the figure is 4.62% (inactive); as for `C=C(C)C1CC=C(C)C(O)C1` (stereo not drawn), -3.62% (inactive); as for `CCOC(=O)C1CCc2nc3ccccc3c(=O)n21` (stereo not drawn), 5.34% (inactive).
As for `CN(Cc1ccco1)c1ncncc1-c1ccoc1`, the “activity change, negative = inhibition” value is -7.98% (inactive).
For the compound `O=Cc1c(Cl)cccc1Cl`, the “activity change, negative = inhibition” value was -0.409% (inactive).
Consider `O=C(c1ccncc1)N1CCC2(CCN(Cc3cc(C(F)(F)F)cc(C(F)(F)F)c3)CC2)CC1`, for which the “activity change, negative = inhibition” value is 10.9% (inactive).
With `CCn1c(CNC(=O)c2ccc(OC)c(OC)c2)nnc1SCC(=O)Nc1ccccc1`, the “activity change, negative = inhibition” value was 13.5% (inactive).
As to `CN1[C@@H]2CC[C@H]1CC(OC(=O)c1cc(Cl)cc(Cl)c1)C2` (stereo partly drawn), the Potency result is “inactive and 15.8 µM (active)”.
As for `O=C(O)CS(=O)c1ccc2c3c(cccc13)C(=O)c1ccccc1-2` (stereo not drawn), the activity change, negative = inhibition is 1.15% [at 8 µM] (inactive).
The same measure, in the same setting: as for `CNC(=O)C1(C)C=CC2(CCCCC2)N1C(C)=O` (stereo not drawn), the figure is 9.63% (inactive); as for `COc1ccc(COC(=O)N/N=C2/C[C@@H](O)[C@@H](O)[C@@H]3[C@@H]4C(=O)N([C@@H](C)c5ccccc5)C(=O)[C@H]4CC[C@@H]23)cc1`, -0.559% [at 8 µM] (inactive); as for `CC(C)CC1(C(=O)NCc2ccccn2)C=CCN1C(=O)c1ccccc1` (stereo not drawn), -3.7% (inactive).
Same read-out and setting: the figure for `CCCn1c(-c2ccc(F)cc2)nc2c(NCC3CCCN3CC)nc(C)nc21` (stereo not drawn) is -14.1% (inactive).
Still for that read-out and setting: as for `CCCn1c(C)nc2c(NCCCCN(CC)CC)nc(C)nc21`, the figure is -11.6% (inactive); as for `C[C@@H]1C[C@H]2[C@@H]3C[C@H](F)C4=CC(=O)C=C[C@@]4(C)[C@]3(F)[C@H](O)C[C@]2(C)[C@@]1(O)C(=O)CO`, 2.5% [at 3.58 µM] (inactive).
Consider `Cc1ccc(Br)cc1`, for which the “activity change, negative = inhibition” value was -9.02% (inactive).
Take `C=C1c2cc(CC)ccc2NC(=O)N1c1ccc(C)cc1`: the Potency was 10 µM (active).
On to `CCCN(C/C=C\I)[C@@H]1CCc2cccc(O)c2C1`, for which the “activity change, negative = inhibition” value is -10.5% (inactive).
Turning to `CC(C)C[C@@H](CC(=O)N[C@@H](CCC(=O)O)CC(=O)O)NC(=O)[C@@H]1CCCC[C@H]1NC(=O)C[C@@H](NC(=O)C[C@H](CO)NC(=O)[C@@H]1CCCC[C@H]1N)C(C)C`, the “activity change, negative = inhibition” value was -12% (inactive).
On the same count and under the same terms, the figure for `C[N+](C)(CCCCCC[N+](C)(C)CCCN1C(=O)c2cccc3cccc(c23)C1=O)CCCN1C(=O)c2cccc3cccc(c23)C1=O` is 12.5% (inactive); for `Cn1c(=O)n2n(c1=O)[C@H]1[C@H](O)[C@H]3O[C@H]3C(=O)[C@H]1CC2` it is 12.4% [at 8 µM] (inactive); for `CC(=O)N1[C@H](C)C=C[C@]1(Cc1ccccc1)C(=O)NCc1ccccn1` it is 3.36% (inactive).
The same measure, in the same setting: the figure for `CCC[C@@H]1C[C@@]1(CCC)[C@@H](NC(=O)c1ccccc1)c1ccc(C(=O)OC)cc1` is -19.3% (inactive); for `COc1ccc(N)c(OC)c1` it is “inactive”; for `CSc1nc2ccc(S(=O)(=O)N3CCc4ccccc43)cc2s1` it is -0.645% (inactive).
Still for that read-out and setting: the figure for `CCNCCCNCCCNCCCNCC` is -12.1% (inactive).
As for `CC(=O)Oc1ccccc1C(=O)Nc1ncc([N+](=O)[O-])s1`, the Potency was 1.26 µM (active).
In the case of `COC(=O)C(C(=O)OC)[C@@H]1CCCC(=O)C1`, the activity change, negative = inhibition is 8.84% [at 8 µM] (inactive).
On the same count and under the same terms, the figure for `O=S(=O)(O)c1ccc(O)c2ncccc12.O=S(=O)(O)c1ccc(O)c2ncccc12.[Zn]` is -0.63% [at 8 µM] (inactive).
Consider `CCN1CCCC1CNC(=O)c1cc2c(=O)n(C)c3ccccc3c2n1C` (stereo not drawn), for which the Potency is 10 µM (active).
For `c1cncc(-c2nc(N3CCNCC3)c3ccccc3n2)c1`, the “activity change, negative = inhibition” value is 0.183% (inactive).
Regarding `CCOC(=O)[C@]1(C(/C=C/c2ccco2)NC(=O)OC)CCCC1=O` (stereo partly drawn), the activity change, negative = inhibition was -10.5% [at 8 µM] (inactive).
The same measure, in the same setting: as for `O=C(O)C1CCCN(S(=O)(=O)c2cccc3cccnc23)C1` (stereo not drawn), the figure is 0.387% (inactive).
`NCCCNCCCCN(CCCN)/[N+]([O-])=N/O`: the “activity change, negative = inhibition” value is -22.3% (inactive).
Same read-out and setting: as for `C=CCOC(=O)c1ccccc1C(=O)OCC=C`, the figure is 15.7% (inactive); as for `CO[C@H]1COC(=O)[C@H](Cc2ccccc2)NC(=O)C/C=C\[C@@H](C)[C@H](OC)COC(=O)C/C=C\[C@@H]1C`, 30% [at 8 µM] (inactive); as for `CC(=O)CC(C)C`, 3.44% (inactive).
Still for that read-out and setting: the figure for `COc1ccc(Br)c2c1C[C@H](C(=O)O)CC2` is -10.3% [at 8 µM] (inactive); for `CC(C)=CCC/C(C)=C/CO/N=C1/C[C@@H](O)[C@@H](O)[C@@H]2[C@@H]3C(=O)N(C(C)(C)C)C(=O)[C@H]3CC[C@H]12` it is 4.39% [at 1.6 µM] (inactive).
Same read-out and setting: the figure for `COc1ccc2[nH]cc(CCNc3ncnc4ccc(-c5ccccc5CN(C)C)cc34)c2c1` is -27.3% (inactive).
